Percent Effect data for eleven compounds are collected here from ChEMBL document CHEMBL3988442, “University of Dundee, Small-Polar-MMV Screening Library” (2021).

Holding throughout (set-up): scale not given: direction of the effect not stated beside the values
In assay [1] the target is Protein translocase subunit SecA (Escherichia coli (strain K12)) (UniProt P10408). The assay can be described thus: Assay to Identify E. coli SecA ATPase Inhibitors. The class given is functional. As to conditions: 30 µM.
Sequence of Protein translocase subunit SecA (Escherichia coli (strain K12)) (P10408 whole entry): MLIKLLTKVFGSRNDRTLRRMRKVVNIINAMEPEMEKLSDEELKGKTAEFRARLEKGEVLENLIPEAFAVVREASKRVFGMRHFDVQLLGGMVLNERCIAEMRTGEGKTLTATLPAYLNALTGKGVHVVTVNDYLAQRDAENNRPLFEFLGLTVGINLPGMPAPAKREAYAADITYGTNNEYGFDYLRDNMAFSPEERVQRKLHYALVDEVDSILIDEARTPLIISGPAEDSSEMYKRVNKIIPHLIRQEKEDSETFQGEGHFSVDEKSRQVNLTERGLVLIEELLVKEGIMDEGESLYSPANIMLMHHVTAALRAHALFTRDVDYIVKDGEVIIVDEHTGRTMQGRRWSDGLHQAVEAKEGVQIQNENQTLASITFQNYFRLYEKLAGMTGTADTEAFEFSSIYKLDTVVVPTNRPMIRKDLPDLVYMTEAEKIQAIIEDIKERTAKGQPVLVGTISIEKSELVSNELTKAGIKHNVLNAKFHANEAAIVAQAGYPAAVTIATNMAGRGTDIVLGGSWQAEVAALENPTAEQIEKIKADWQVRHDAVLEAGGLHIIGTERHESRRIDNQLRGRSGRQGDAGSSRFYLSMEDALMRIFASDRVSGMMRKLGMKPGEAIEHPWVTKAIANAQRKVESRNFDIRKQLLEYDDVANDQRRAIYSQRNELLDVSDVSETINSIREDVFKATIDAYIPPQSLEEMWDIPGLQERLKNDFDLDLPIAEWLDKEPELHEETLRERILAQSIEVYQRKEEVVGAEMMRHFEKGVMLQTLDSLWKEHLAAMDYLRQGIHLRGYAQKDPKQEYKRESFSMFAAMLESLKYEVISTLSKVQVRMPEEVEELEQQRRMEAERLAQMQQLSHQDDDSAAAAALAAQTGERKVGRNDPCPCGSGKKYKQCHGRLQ
Assay [2] addresses T1, Ubiquitin-activating enzyme e1, putative (Leishmania donovani (strain BPK282A1)) (UniProt E9BSI1).
T1 sequence (whole entry): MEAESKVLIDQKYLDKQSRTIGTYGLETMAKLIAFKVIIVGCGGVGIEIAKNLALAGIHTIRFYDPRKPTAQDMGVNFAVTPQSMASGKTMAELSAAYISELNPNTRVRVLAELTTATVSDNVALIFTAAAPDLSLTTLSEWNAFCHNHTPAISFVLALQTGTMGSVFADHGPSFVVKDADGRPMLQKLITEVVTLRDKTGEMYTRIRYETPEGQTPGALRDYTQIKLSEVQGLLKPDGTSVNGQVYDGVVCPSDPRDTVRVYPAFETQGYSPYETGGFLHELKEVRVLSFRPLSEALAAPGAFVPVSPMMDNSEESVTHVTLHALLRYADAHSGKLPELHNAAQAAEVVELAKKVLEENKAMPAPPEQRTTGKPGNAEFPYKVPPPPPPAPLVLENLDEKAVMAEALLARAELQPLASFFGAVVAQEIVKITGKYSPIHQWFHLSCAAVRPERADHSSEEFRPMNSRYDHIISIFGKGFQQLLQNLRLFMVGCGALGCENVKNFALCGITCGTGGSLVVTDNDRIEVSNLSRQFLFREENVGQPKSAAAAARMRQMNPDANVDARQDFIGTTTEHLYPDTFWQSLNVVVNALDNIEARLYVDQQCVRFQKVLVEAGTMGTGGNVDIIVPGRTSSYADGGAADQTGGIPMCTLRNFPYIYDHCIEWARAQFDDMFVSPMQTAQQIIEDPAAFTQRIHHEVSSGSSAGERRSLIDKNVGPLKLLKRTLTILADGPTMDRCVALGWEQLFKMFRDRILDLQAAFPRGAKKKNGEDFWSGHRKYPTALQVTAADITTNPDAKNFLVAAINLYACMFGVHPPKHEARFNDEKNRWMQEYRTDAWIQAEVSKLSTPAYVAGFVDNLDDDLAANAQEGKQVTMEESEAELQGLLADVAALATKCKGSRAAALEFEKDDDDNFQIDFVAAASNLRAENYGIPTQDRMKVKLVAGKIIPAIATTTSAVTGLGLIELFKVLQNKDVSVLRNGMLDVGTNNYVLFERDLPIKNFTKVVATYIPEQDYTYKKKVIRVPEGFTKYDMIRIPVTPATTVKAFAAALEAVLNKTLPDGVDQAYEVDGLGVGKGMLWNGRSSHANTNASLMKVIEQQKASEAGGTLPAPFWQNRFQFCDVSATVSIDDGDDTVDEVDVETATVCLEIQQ
The experiment in a line: Leishmania donovani Ubiquitin Activating Enzyme (LdE1). In kind it is functional. As to conditions: 30 µM.

The target in assay [3] is AMP-activated protein kinase, AMPK (Homo sapiens) (UniProt P54646+O43741+P54619+Q9UGJ0+Q9Y478+Q13131+Q9UGI9). The assay can be described thus: AMP-dependent Kinase enzyme assay. An in vitro enzyme assay that detects ADP turnover that is directly proportional to AMPK activity. This uses naive AMPK that is activated during the assay with MK-8722. As to conditions: 30 µM. In kind it is functional.

Assay [4] addresses Sialic acid-binding Ig-like lectin 9 (Homo sapiens) (UniProt Q9Y336). The experiment in a line: Hs-Siglec9 ALPHAscreen SOP 20170721. As to conditions: 10 µM. On the technique in general: Bead proximity is the source of the signal in Alpha formats.
Another assay has as its system Trypanosoma cruzi. The experiment in a line: Trypanosoma cruzi phosphomannomutase and mannose-1-phosphate guanylyltransferase assay. As to conditions: 10 µM. In kind it is functional.
In assay [5] the target is T2, Arginase-2, mitochondrial (Homo sapiens) (UniProt P78540).
T2 sequence (whole entry): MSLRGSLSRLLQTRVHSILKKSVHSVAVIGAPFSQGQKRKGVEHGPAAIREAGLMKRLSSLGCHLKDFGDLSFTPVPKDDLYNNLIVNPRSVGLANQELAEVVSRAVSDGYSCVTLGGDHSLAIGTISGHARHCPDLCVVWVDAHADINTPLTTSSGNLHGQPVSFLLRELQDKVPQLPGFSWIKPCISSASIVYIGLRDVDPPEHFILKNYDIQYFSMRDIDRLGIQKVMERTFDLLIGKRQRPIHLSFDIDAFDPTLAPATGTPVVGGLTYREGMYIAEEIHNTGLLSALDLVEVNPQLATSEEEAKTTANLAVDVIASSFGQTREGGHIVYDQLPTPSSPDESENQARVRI
The experiment in a line: in vitro enzyme assay to detect the production of urea directly proportional to the activity of Arginase II. Further: in the data most compounds retested in dose-response had high values. The class given is functional. As to conditions: 33.3 µM.

Assay [6] concerns the target T3, Proteasome subunit beta (Trypanosoma cruzi) (UniProt O96673).
T3 sequence (whole entry): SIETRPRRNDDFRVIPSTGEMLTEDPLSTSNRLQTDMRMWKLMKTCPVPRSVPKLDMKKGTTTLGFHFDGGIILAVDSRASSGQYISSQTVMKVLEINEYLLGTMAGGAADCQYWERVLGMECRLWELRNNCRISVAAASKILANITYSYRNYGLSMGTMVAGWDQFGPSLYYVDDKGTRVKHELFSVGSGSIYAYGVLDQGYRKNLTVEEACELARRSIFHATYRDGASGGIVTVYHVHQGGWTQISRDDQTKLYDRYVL
The assay can be described thus: Trypanosoma cruzi proteasome chymotrypsin-like activity (TcProtChymo) assay. Further: in the data most compounds retested in dose-response had high values. As to conditions: 9.37 µM. The class given is functional.

The species named for another assay is Homo sapiens. The assay can be described thus: To identify inhibition of the IFN signalling (Jak-Stat) pathway via expression of an eGFP reporter gene under the control of an IFN-stimulated response element (ISRE) containing MxA promoter. The class given is functional. As to conditions: 30 µM. In general terms: A reporter such as luciferase makes a cellular process visible.

The target of assay [7] is T4, Tyrosyl-tRNA synthetase, putative (Trypanosoma cruzi (strain CL Brener)) (UniProt Q4DSP6).
T4 sequence (whole entry): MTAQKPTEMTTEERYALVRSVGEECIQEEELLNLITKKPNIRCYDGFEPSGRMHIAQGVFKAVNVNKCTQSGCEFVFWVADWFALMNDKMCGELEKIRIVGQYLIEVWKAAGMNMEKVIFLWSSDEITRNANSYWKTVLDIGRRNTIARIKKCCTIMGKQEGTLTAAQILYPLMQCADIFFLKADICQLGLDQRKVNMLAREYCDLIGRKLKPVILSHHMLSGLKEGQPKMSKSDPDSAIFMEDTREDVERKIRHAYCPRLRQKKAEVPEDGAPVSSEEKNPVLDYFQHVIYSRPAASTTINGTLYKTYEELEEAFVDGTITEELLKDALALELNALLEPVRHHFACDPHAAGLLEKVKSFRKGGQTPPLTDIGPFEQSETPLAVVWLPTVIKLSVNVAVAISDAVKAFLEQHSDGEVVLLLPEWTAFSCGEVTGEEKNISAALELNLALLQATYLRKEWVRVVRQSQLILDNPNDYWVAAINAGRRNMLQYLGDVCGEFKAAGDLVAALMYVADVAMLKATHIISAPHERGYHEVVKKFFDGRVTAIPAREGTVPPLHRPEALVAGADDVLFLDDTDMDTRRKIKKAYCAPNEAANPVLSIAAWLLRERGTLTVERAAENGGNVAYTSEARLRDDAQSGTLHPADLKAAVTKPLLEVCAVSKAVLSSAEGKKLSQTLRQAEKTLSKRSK
The assay can be described thus: Trypanosoma cruzi tyrosyl tRNA synthetase (TcYRS) _High Tyrosine SOP. Further: in the data most compounds retested in dose-response had high values. In kind it is functional. As to conditions: 30 µM.

Assay [8] concerns the target T4, Tyrosyl-tRNA synthetase, putative (Trypanosoma cruzi (strain CL Brener)). The assay can be described thus: Trypanosoma cruzi tyrosyl tRNA synthetase (TcYRS) SOP. In kind it is functional. As to conditions: 30 µM.
Assay [9] concerns the target Chromo domain-containing protein 1 (Saccharomyces cerevisiae (strain ATCC 204508 / S288c) (Baker's yeast)) (UniProt P32657). The assay can be described thus: ScCHD-1 Enzyme Inhibition Assay. Further: in the data most compounds retested in dose-response had high values. As to conditions: 30 µM. The class given is functional.

For some of these results: Entries with a potency or affinity are not part of this list.

Sequence of Sialic acid-binding Ig-like lectin 9 (Homo sapiens) (Q9Y336 whole entry): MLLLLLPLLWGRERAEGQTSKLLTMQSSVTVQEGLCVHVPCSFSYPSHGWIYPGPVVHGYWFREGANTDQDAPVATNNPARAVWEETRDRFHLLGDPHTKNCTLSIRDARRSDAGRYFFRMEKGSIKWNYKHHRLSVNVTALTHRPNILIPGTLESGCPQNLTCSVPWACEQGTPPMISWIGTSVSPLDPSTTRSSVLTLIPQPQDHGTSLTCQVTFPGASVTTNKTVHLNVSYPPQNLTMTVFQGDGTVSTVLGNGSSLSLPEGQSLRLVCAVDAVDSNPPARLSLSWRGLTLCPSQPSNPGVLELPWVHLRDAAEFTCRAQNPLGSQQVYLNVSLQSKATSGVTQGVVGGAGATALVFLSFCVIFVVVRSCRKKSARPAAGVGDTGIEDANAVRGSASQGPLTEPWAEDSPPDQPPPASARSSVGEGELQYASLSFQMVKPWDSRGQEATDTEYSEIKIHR
Sequence of Chromo domain-containing protein 1 (Saccharomyces cerevisiae (strain ATCC 204508 / S288c) (Baker's yeast)) (P32657 whole entry, the tested form may be a part): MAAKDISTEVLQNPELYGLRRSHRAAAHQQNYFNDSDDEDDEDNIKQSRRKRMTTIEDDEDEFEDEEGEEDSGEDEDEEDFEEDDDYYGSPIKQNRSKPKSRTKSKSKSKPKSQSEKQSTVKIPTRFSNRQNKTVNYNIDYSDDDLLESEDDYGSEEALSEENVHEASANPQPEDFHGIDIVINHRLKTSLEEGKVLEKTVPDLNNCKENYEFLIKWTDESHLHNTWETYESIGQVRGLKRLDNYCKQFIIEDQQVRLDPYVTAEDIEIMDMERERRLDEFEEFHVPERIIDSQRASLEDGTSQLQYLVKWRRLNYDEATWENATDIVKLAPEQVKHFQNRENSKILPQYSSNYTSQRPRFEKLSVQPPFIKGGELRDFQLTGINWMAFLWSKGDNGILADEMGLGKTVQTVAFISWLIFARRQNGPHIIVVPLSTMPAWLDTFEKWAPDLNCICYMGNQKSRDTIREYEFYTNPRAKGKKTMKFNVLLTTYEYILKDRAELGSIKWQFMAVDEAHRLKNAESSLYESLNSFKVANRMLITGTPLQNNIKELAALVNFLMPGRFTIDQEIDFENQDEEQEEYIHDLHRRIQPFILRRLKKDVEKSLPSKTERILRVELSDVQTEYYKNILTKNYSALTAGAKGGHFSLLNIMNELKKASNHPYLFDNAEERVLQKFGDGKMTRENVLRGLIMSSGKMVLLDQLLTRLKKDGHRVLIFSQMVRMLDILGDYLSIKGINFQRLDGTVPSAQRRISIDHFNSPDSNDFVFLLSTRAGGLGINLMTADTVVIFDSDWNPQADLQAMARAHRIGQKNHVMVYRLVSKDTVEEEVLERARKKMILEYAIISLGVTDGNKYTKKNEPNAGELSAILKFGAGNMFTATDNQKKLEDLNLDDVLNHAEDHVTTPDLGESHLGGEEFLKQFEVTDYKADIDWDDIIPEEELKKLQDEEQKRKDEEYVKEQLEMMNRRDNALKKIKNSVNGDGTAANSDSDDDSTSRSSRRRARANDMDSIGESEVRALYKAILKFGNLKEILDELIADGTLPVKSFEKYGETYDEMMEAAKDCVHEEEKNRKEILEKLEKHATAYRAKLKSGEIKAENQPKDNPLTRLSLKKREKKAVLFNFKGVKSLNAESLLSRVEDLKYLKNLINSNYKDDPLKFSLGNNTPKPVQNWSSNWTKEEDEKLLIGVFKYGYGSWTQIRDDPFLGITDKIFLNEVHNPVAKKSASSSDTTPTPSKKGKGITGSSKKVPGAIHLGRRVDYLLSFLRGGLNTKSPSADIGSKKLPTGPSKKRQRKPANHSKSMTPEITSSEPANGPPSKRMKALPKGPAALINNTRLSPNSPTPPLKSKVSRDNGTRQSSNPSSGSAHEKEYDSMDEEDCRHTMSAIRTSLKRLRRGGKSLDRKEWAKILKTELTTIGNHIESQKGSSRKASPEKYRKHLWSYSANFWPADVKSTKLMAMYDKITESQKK

As for `Cc1nn(C)cc1C(=O)N1C[C@H]2CC[C@@H]1CN(S(=O)(=O)N(C)C)C2`, the Percent Effect in assay [1] is -0.765%; in assay [2], 5.33%; in assay [3], -1.08%; in assay [4] it was 4.66%; with Trypanosoma cruzi, -8.08%; in assay [5] it was 2.6%. Moreover, the Percent Effect in assay [6] is 20.2%; in the assay listed under Homo sapiens, 13.3%; in [7], 0.546%; in [8], 1.24%; in assay [9], -6.02%.

Consider `CCCc1nnsc1C(=O)NCC1CCN(S(C)(=O)=O)CC1`, for which the Percent Effect is -4.49% in assay [1]; 16.4% in [2]; -9.31% in assay [3]; 9.94% in assay [4]; 1.57% in the assay with Trypanosoma cruzi; 0.455% in assay [5]. Also, the Percent Effect in [6] is 20.1%; in the assay listed under Homo sapiens it was 9.73%; in assay [7], 7.53%; in [8], 17.5%; in assay [9] it was -6.78%.

For `Cc1nc(C)n(CC2CCCN(c3ncnc4ccsc34)C2)n1` (stereo unspecified), the Percent Effect in assay [1] was -0.224%; in [2], 10.8%; in [3] it was 4.37%; in [4], -5.33%; in the assay on Trypanosoma cruzi, -7.08%; in assay [5], 1.2%. Also, the Percent Effect was 14.2% in assay [6]; 73.4% in the assay filed under Homo sapiens; 6.4% in assay [7]; 16.1% in assay [8]; -6.75% in assay [9].

Consider `CCCN1CCCn2nc(CNC(=O)CCc3scnc3C)cc2C1`, for which the Percent Effect is -2.71% in assay [1]; 20.8% in assay [2]; -13.3% in [3]; 19.9% in assay [4]; 3.98% in the assay on Trypanosoma cruzi; 8.39% in assay [5]. The Percent Effect is 16.7% in [6]; -7.34% in the assay listed under Homo sapiens; 5.26% in assay [7]; 17.9% in [8]; -7.37% in [9].

As for `O=C(CSc1ccccc1Cl)NS(=O)(=O)c1ccc2c(c1)OCCO2`, the Percent Effect in assay [1] is -4.83%; in assay [2] it was -21.1%; in assay [3], 27.8%; in assay [4], 4.23%; with Trypanosoma cruzi it was 1.69%; in [5], -1.15%. Besides, the Percent Effect in [6] is 9.69%; in the assay filed under Homo sapiens, 4.4%; in assay [7], -15.2%; in [8] it was -12.2%; in assay [9], -10.3%.

`Cc1cc(C)n(CC2CCCN2C(=O)c2cccc3[nH]ncc23)n1` (stereo unspecified): the Percent Effect is -2.49% in assay [1]; -10.8% in assay [2]; -1.43% in assay [3]; 12.1% in [4]; 7.89% with Trypanosoma cruzi; -2.77% in assay [5]. Also, the Percent Effect in assay [6] is -4.49%; in the assay listed under Homo sapiens it was 7.84%; in assay [7], 5.94%; in assay [8] it was 15.8%; in assay [9] it was -3.25%.

For the compound `CC(=O)N1CCC(C(=O)c2cc(C)cnc2N)CC1`, the Percent Effect in [1] is -3.36%; in [2] it was 10.7%; in assay [3], 3.67%; in assay [4], 3.51%; with Trypanosoma cruzi, 3.15%; in [5], 3.03%. The Percent Effect in assay [6] was 7.67%; in the assay listed under Homo sapiens, 17.4%; in assay [7], 4.25%; in [8] it was 11.5%; in [9] it was -4.18%.

Turning to `Cc1noc(C)c1C(=O)NCC(O)c1ccc(F)cc1F` (stereo unspecified), the Percent Effect in [1] is -3.08%; in [2] it was 0%; in [3], -4.32%; in assay [4], -2.42%; in the assay on Trypanosoma cruzi, -3.06%; in assay [5] it was 1.66%. Besides, the Percent Effect in [6] is 3.05%; in the assay listed under Homo sapiens, 10.6%; in assay [7] it was -3.96%; in assay [8], -6.1%; in assay [9] it was 10.4%.

Take `CCCNC(=O)c1cc2c([nH]c1=O)CC(c1cccs1)CC2=O` (stereo unspecified): the Percent Effect is 0.191% in assay [1]; 14.7% in assay [2]; 13.3% in [3]; 3.54% in assay [4]; 3.34% in the assay with Trypanosoma cruzi; -0.88% in assay [5]. For the same compound, the Percent Effect was 7.58% in assay [6]; 21% in the assay listed under Homo sapiens; -4.23% in assay [7]; 12.8% in assay [8]; -7.37% in assay [9].

Consider `CN1CCN(Cc2cccnc2)C2(CCN(c3ncc(F)cn3)C2)C1=O` (stereo unspecified), for which the Percent Effect in assay [1] is -4.27%; in assay [2], 5.2%; in [3] it was 2.79%; in assay [4] it was 8.1%; in the assay on Trypanosoma cruzi, -0.885%; in assay [5] it was -13.8%. Moreover, the Percent Effect in assay [6] is 2.33%; in the assay filed under Homo sapiens, -4.32%; in [7] it was 4.3%; in [8], 8.64%; in [9], -0.489%.

`CCc1nnc2n1CC(CNCc1ccncc1)CC2` (stereo unspecified): the Percent Effect in assay [1] is 1.7%; in [2] it was 4.17%; in assay [3] it was -9.25%; in assay [4], -5.88%; with Trypanosoma cruzi it was -3.6%; in assay [5], 5.3%. For the same compound, the Percent Effect in assay [6] was 19.6%; in the assay listed under Homo sapiens it was -6.46%; in [7], 5.26%; in assay [8], 0%; in assay [9], -3.45%.
